Source: PubChem
Sm TGR inh: inhibitors of Schistosoma mansoni thioredoxin glutathione reductase | Q962Y6 | purified TGR, DTNB reduction, TNB absorbance 405 nm | Potency, µM (doses to about 114 µM), actives largely listed as inhibitors | actives 3% (n = 360,000); further: nearly all actives have a fitted effect of over 60% in size
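Kinetic colorimetric format: TGR-catalysed, NADPH-driven DTNB reduction monitored via TNB absorbance. Enzyme dispensed at 20 nM; compound exposure 15 min at room temperature before reaction start.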
Tb PYK inh: T. brucei pyruvate kinase inhibition | actives 0.12% (n = 410,000) | TbPYK enzyme, Kinase-Glo Plus ATP luminescence, 45 min | Q57TT1 | Potency, µM (titrated, usually from 76.8 µM), most hits filed as inhibitors; further: nearly all actives have a fitted effect of over 50% in size
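Activity of T. brucei pyruvate kinase was followed by Kinase-Glo Plus luminescence after the enzyme reacted 45 min at room temperature with 130 uM ADP (final) and substrate. Test compounds were added before ADP at multiple concentrations.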
LmPK inhibitor: LmPK (Leishmania mexicana) enzyme inhibition; actives 0.37% (n = 290,000); purified LmPK, Kinase-Glo ATP luminescence, 1 h; Q27686; Potency, µM (highest dose often 57.5 µM), actives largely listed as inhibitors
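In 50 mM imidazole pH 7.2 with 7 mM MgCl2, LmPK (0.1 nM) turned over PEP (0.5 mM) and ADP (0.1 mM) for 1 h at room temperature. Luciferase read-out of ATP.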
Giardia FBPA inh: Giardia lamblia aldolase inhibition | actives 0.71% (n = 290,000) | A8B2U2 | Potency, µM (highest dose often 59.6 µM), actives largely listed as inhibitors | purified Giardia FBPA; further: nearly all actives have a fitted effect of over 55% in size
Target sequence (A8B2U2 whole entry, looked up): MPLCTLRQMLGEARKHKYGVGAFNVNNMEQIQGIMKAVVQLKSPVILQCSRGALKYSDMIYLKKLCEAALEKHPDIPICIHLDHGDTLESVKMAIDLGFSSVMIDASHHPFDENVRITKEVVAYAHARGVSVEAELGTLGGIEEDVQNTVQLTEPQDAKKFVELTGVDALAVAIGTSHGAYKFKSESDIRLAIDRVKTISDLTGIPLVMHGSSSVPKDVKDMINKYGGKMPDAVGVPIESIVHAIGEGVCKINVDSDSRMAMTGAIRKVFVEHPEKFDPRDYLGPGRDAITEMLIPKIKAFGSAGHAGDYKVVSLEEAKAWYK
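Giardia FBPA (40 nM reagent) was preincubated 10 min at RT with compound (up to 57.5 uM final), then substrate plus GAPDH/TPI/NAD/arsenate coupling system with diaphorase/resazurin was added; resorufin fluorescence (525/598 nm) was read after 20 min.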
RE007 growth inh: less growth of the S. pombe RE007 Vpr strain. S. pombe RE007 Vpr strain, BacTiter-Glo ATP luminescence, 24 h. Potency, µM (doses to about 92.2 µM), most hits filed as inhibitors. actives 0.21% (n = 360,000); active means well fitted falling curve with a large enough effect; inconclusive means small, poorly fitted or top-dose-only effect; inactive means no such curve, though single readings can be large or run the other way; further: nearly all actives have a fitted effect of over 50% in size
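Fission yeast RE007 carrying one integrated HIV-1 vpr copy, seeded at OD 0.01 in PMG+AL medium with 23 nL pinned compound. Grown 24 h at 30 degrees; viability read by BacTiter-Glo luminescence after 5 min.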
Numbers stand for hits; . = inactive; ? = inconclusive; / = not tested or not shown; [ ] = another dose, or the depositor's remark. The list is not random: actives were taken first. Their share in the collection is about 3.3%. Unless noted, the call rests on the fitted dose curve; in most records, active means well fitted curve in the direction sought with a large enough effect; inconclusive means small, poorly fitted or top-dose-only effect, or another doubt; inactive means no such curve, though single readings can be large; an effect the other way counts as inactive or inconclusive.

SMILES | Sm TGR inh | Tb PYK inh | LmPK inhibitor | Giardia FBPA inh | RE007 growth inh
O=C(CCNNC(=O)c1ccncc1)NCc1ccccc1 | 39.8µM | . | . | . | .[18.4 µM]
O=C(/C=C/c1ccc(Br)o1)OCc1ccccc1 | 22µM | . | . | . | .
CCOC(=O)C1(CCc2ccccc2)CCN(C2Cc3ccccc3C2)CC1 | . | . | . | . | .
CCC(C)NC(=O)c1ccc2c(c1)S(=O)(=O)c1ccccc1C2=O (stereo unspecified) | 18µM | . | . | / | .
COc1ccc2[nH]c(C)c(C(=O)CN3CCOCC3)c2c1 | 44.7µM | . | . | . | .
Cc1snc(SCC(=O)c2ccc(F)cc2)c1C#N | . | . | . | . | .
CC(C)C(NC(=O)OCc1ccccc1)C(=O)OCC(=O)NCc1ccco1 (stereo unspecified) | 28µM | . | . | . | .
Cc1ccccc1Nc1cc(C(=O)NCCc2ccc(Cl)cc2)c2ccccc2n1 | . | . | / | / | /
Cc1cc(Br)ccc1NC(=O)CN1C(=O)C2CC=CCC2C1=O (stereo unspecified) | 12.6µM | . | / | / | .
Cc1cc(C)nc(SC2CC(=O)N(c3ccc(Br)cc3)C2=O)n1 (stereo unspecified) | 50µM | . | . | . | .
Oc1c(Br)cc(Br)c2cccnc12 | / | . | / | . | ?
COc1ccc(C2(C(=O)NCc3ccco3)CCCC2)cc1OC | 45µM | . | . | . | .
CC(C)CCOc1ccc(CO[C@@H]2[C@H]3OC(C)(C)O[C@H]3O[C@@H]2C(O)CO)cc1 (stereo partly specified) | . | . | . | . | .
O=C(N/N=C/c1ccc(OC2CSC2)cc1)c1ccccc1 | . | . | . | . | .
COc1ccccc1-c1ccc(/C=C2/C=C(C)OC2=O)o1 | ? | . | . | ? | .
O=C(Nc1ccc(Oc2ccccc2)cc1)C1CCN(c2c3c(nc4ncnn24)CCC3)CC1 | . | . | . | . | .
CC1(C(=O)NCc2cccc(C(F)(F)F)c2)CCN1C1Cc2ccccc2C1 (stereo unspecified) | / | . | / | / | .[18.4 µM]
Cc1ccc(CCNC(=O)C2CCCN(C(=O)c3cc4sccc4n3C)C2)cc1 (stereo unspecified) | . | 8.9µM | . | . | .
O=C(/C=C/c1ccco1)Nc1ccccc1C(=O)O | 18µM | ? | ? | ? | .
Cc1ccc(/C=C/S(=O)(=O)NCC(=O)OCC(=O)Nc2c(F)cccc2F)cc1 | 28µM | . | / | / | .
O=C(/C=C/c1ccco1)Nc1ccccc1N1CCCC1 | 40µM | . | . | . | .
COc1cc(NC(=O)c2ccco2)c(C(=O)O)cc1OC | 39.8µM | . | . | . | .
O=C(O)CSc1nnc(CSc2nc3ccccc3s2)n1-c1ccccc1 | . | . | . | . | .
N#Cc1cn(-c2ccccc2)nc1-c1ccc2c(c1)OCCO2 | . | . | . | . | .
COc1ccc(O)c(/C=N/NC(=S)Nc2cccc(S(=O)(=O)N(C)C)c2)c1 | . | . | . | . | .
SMILES | Sm TGR inh | Tb PYK inh | LmPK inhibitor | Giardia FBPA inh | RE007 growth inh
O=C(CN(CC1CCCO1)C(=O)CCC(=O)Nc1nccs1)NCc1ccc2c(c1)OCO2 (stereo unspecified) | . | . | . | . | .
CCC1CCCCN1CCCNC(=O)C1CCN(Cc2nc(-c3ccc(Cl)cc3)oc2C)CC1 (stereo unspecified) | . | . | . | / | .
Cc1ccc2c(c1)COc1c3ccc(C(=O)NCC4CC4)cc3nn1-2 | . | . | . | . | .
CC(=O)n1cc(C=C2C(=O)NC(=O)NC2=O)c2ccccc21 | ? | 28µM | . | ? | .
Cc1ccc(CN(C)C(=O)c2ccc(S(=O)(=O)N(C)c3ccccc3)cc2)o1 | 11µM | ? | / | / | .
Cc1[nH]c2ccccc2c1/C=N/Nc1cccc(C(=O)O)c1 | 44.7µM | . | . | . | .
COc1ccc(C2NC3=C(CCCC3)C(C#N)(C#N)C2(C#N)C#N)cc1 (stereo unspecified) | 1.78µM | / | . | ? | /
CC(=O)NCCc1cc2cc(C)c(C)cc2[nH]c1=O | . | . | . | . | .
CCCN1C(=O)/C(=C\C=C2/Sc3ccccc3N2CC)SC1=S | . | / | . | . | /
CCc1nc2ccccc2c(C(=O)OCC(=O)NCc2ccco2)c1C | 35µM | . | . | . | .
Cc1ccccc1CS(=O)(=O)Cc1ccc(C(=O)NCc2ccco2)o1 | 56µM | . | . | . | .
COc1ccccc1-c1nc(C#N)c(N2CC(C)CC(C)C2)o1 (stereo unspecified) | 1.12µM | . | . | . | .
COc1ccc(OC)c(NC(=O)c2c(NCc3ccc(OC)c(OC)c3)sc3c2CCC3)c1 | . | . | / | / | /
C=C1CC(Cn2cc(Br)c(=O)[nH]c2=O)(c2ccc(-c3ccccc3)cc2)OC1=O (stereo unspecified) | / | . | / | / | .
O=c1ccc2[n+]([O-])c3ccc(O)cc3oc-2c1 | 2.24µM | . | ? | ? | .
COC(=O)c1cccc(Cn2c(Cl)c(/C=N/Nc3ccccc3C)sc2=O)c1 | 7.94µM | . | . | . | .
CC1CN(CN2C(=O)c3ccccc3C2=O)CC(C)O1 (stereo unspecified) | . | . | . | . | .
CCOc1ccc(-c2nc(S(=O)(=O)c3ccccc3)c(N3CCOCC3)o2)cc1 | / | . | . | . | .
COc1ccc(OC)c(CN2CCC(C(=O)N(C)CCc3ccc(OC)c(OC)c3)CC2)c1 | . | . | . | ? | .
CCc1nnc(-n2nc(C)cc2-c2ccccc2)n1N | . | . | . | ? | .
COc1ccccc1-n1c(CNC(=O)c2cccs2)n[nH]c1=S | . | ? | ? | ? | .
Cc1ccc(S(=O)(=O)N(C)c2cc(S(=O)(=O)Nc3ccncc3)c(C)cc2C)cc1 | . | . | . | . | .
Cc1nc2ccccc2c(=O)n1/N=C/c1ccc([N+](=O)[O-])o1 | 14.1µM | / | . | ? | /
Cc1cc(NC(=S)NC(=O)c2ccco2)c2ccccc2n1 | ? | . | . | . | .
COc1ccc(-c2cc(OC)c3c(C)oc(C)c3c(=O)c2)cc1OC | 50µM | . | . | ? | .
SMILES | Sm TGR inh | Tb PYK inh | LmPK inhibitor | Giardia FBPA inh | RE007 growth inh
COC(=O)c1ccc(NC(=S)N2CCN(Cc3ccccc3)CC2)cc1 | . | . | . | . | ?
COCc1cc(=O)[nH]c(SCCS(=O)(=O)c2ccc(Cl)cc2Cl)n1 | 0.32µM | . | . | ? | .
O=C(COC(=O)c1cccs1)NCc1ccco1 | ? | . | . | . | .
COc1ccc(OC)c(-n2c(-c3ccccc3)n[nH]c2=S)c1 | . | 11µM | 2.2µM | . | .
Cc1nnc(SCC(=O)N2CCN(S(=O)(=O)c3ccccc3)CC2)[nH]c1=O | . | . | . | . | .
CCCc1nc2ccccc2c(C(=O)OCC(=O)NCc2ccco2)c1CC | ? | . | . | . | .
COc1ccc(C(C)=O)cc1COC(=O)C(CO)NS(=O)(=O)c1ccc(Br)cc1 (stereo unspecified) | 13µM | . | . | . | .
COC(=O)[C@H]1C[C@@]2(O)CN(S(=O)(=O)c3ccc(C)cc3)C[C@@]2(OC(=O)NCc2ccccc2F)C[C@H]1C(=O)OC | / | . | / | / | .
CC1CN(c2ccc(Cl)cc2)c2nc3c(c(=O)[nH]c(=O)n3C)n2C1 (stereo unspecified) | . | . | . | . | .
